The supplement of paper PMC9694430

Experiments:
Assay in all cases: thermal shift delta Tm vs DMSO control; higher = stronger stabilization (binding)
Settings in all cases: 12.5 µM; protein concentration 2 µM
LOC_OS04G57630-cb004 = system: LOC_OS04G57630-cb004
Procedure, shortened: (§1)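 Compounds dissolved in DMSO were added to purified rice kinase domain constructs, which had been expressed in E. coli, for differential scanning fluorimetry. Each well held 19.5 μl of 2 μM kinase in 100 mM potassium phosphate pH 7.5, 150 mM NaCl, 10% glycerol and 5 × SYPRO Orange. Fluorescence was followed from 25°C to 95°C at a rate of 0.05°C/s. Shifts in Boltzmann-fitted melting temperature are triplicate means relative to DMSO-only protein.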

LOC_OS05G07850-cb002 = system: LOC_OS05G07850-cb002
Procedure, shortened: as §1

LOC_OS05G16824-cb004 = system: LOC_OS05G16824-cb004
Procedure, shortened: as §1

LOC_OS05G28520-cb001 = system: LOC_OS05G28520-cb001
Procedure, shortened: as §1

LOC_OS05G30820-cb001 = system: LOC_OS05G30820-cb001
Procedure, shortened: as §1

LOC_OS05G43570-cb004 = system: LOC_OS05G43570-cb004
Procedure, shortened: as §1

LOC_OS06G16330-cb003 = system: LOC_OS06G16330-cb003
Procedure, shortened: as §1

LOC_OS06G22820-cb001 = system: T1, LOC_OS06G22820-cb001
T1 sequence (whole entry): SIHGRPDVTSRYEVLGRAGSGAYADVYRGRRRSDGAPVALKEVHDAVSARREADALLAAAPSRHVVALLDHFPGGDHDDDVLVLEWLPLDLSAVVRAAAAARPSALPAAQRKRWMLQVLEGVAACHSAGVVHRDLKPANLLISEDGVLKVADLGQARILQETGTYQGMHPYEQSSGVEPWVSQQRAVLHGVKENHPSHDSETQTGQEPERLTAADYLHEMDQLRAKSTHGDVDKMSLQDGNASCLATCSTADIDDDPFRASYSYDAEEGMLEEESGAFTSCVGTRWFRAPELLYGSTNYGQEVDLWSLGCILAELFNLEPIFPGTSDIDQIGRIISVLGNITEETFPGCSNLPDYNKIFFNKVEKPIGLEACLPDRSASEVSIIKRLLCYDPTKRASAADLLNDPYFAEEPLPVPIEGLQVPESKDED
Procedure, shortened: as §1

LOC_OS07G06570-cb004 = system: LOC_OS07G06570-cb004
Procedure, shortened: as §1

LOC_OS07G07230-cb001 = system: LOC_OS07G07230-cb001
Procedure, shortened: as §1

Sequence of LOC_OS06G16330-cb003 (as listed by the source): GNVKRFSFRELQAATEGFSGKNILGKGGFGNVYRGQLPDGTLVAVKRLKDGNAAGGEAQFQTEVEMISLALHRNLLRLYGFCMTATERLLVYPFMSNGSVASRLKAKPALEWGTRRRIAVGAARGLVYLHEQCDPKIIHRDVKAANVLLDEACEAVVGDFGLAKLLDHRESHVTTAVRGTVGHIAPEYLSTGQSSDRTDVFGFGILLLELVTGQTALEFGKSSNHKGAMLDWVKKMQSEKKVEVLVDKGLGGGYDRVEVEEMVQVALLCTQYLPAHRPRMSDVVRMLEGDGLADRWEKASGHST

Row | SMILES | thermal shift delta Tm (LOC_OS04G57630-cb004) [°C] | thermal shift delta Tm (LOC_OS05G07850-cb002) [°C] | thermal shift delta Tm (LOC_OS05G16824-cb004) [°C] | thermal shift delta Tm (LOC_OS05G28520-cb001) [°C] | thermal shift delta Tm (LOC_OS05G30820-cb001) [°C] | thermal shift delta Tm (LOC_OS05G43570-cb004) [°C] | thermal shift delta Tm (LOC_OS06G16330-cb003) [°C] | thermal shift delta Tm (LOC_OS06G22820-cb001) [°C] | thermal shift delta Tm (LOC_OS07G06570-cb004) [°C] | thermal shift delta Tm (LOC_OS07G07230-cb001) [°C]
1 | O=C(Nc1nc2cccc(-c3ccc(CN4CCS(=O)(=O)CC4)cc3)n2n1)C1CC1 [Filgotinib (GLPG0634)] | 0 | 4.98 | 1.83 | 0.76 | 0.46 | 0.12 | 5.12 | 0.31 | 0.9 | 0.58
2 | C[C@@H]1CN(C(=O)c2ccc(NC(=O)c3cc(O[C@H](C)c4c(Cl)ccc(F)c4Cl)c(N)nn3)cc2)C[C@H](C)N1 [Ensartinib (X-396)] | 4.75 | 7.81 | 5.94 | 0.56 | 0.45 | 0.3 | 13.8 | 0.22 | 0.36 | 0.35
3 | Cn1cc(-c2ccc3ncc(Cc4ccc5ncccc5c4)n3n2)cn1 | 1.12 | 5.01 | -1.27 | 0.45 | 0.48 | 0.16 | 2.64 | 0.5 | 0.78 | 0.13
4 | COc1cc2ncnc(Nc3cccc(Cl)c3)c2cc1OC [AG-1478 (Tyrphostin AG-1478)] | 0.54 | 10.9 | 0.02 | 0.3 | 0.62 | 0.52 | 5.45 | 0.8 | 0.35 | 0.01
5 | Cn1cc(-c2ccc3c(c2)CCN3C(=O)Cc2cccc(C(F)(F)F)c2)c2c(N)ncnc21 | 1.69 | 6.67 | 1.91 | 0.55 | 0.78 | 0.46 | 2.76 | 0.97 | 0.97 | 4.19
6 | CCCNC(=O)Nc1ccc(Oc2ncnc3cc(OC)c(OC)cc23)cc1Cl | 0.94 | 5.45 | -1.66 | -0.19 | 0.49 | 0.07 | 1.43 | 0.78 | 0.73 | 0.03
7 | C[C@@H]1COCCN1c1cc(C2([S@](C)(=N)=O)CC2)nc(-c2cc[nH]c3nccc2-3)n1 | -0.11 | 3.99 | -2.04 | 0.65 | 0.15 | 0.19 | 0.37 | -0.1 | 0.71 | -0.05
8 | CCN1/C(=C/C(C)=O)Sc2ccc(OC)cc21 | -0.02 | 2.71 | 0.06 | 0.32 | 0.33 | 0.34 | -0.18 | 0.54 | 0.57 | 0.23
9 | C[C@@H]1COCCN1c1cc(=O)n2c(n1)N(Cc1cncc(Cl)c1)[C@H](C(F)(F)F)CC2 | 0.52 | -0.08 | -0.52 | 1.37 | 0.35 | 0.36 | -0.04 | 0.75 | 1.02 | -0.12
10 | COc1cc(OC)cc(N(CCNC(C)C)c2ccc3ncc(-c4cnn(C)c4)nc3c2)c1 | 0.11 | 3.45 | -0.05 | 0 | 0.18 | 0.08 | 0.79 | 0.32 | 1.94 | 0.52
11 | Cn1c(=O)c(F)c(Nc2ccc(I)cc2F)c2c(=O)n(C[C@@H](O)CO)cnc21 | 0.47 | 1.59 | -1.32 | 0.23 | 0.72 | 1.08 | 0.18 | 0.76 | 0.33 | 0.02
12 | CC(=O)Nc1cccc(-n2c(=O)n(C3CC3)c(=O)c3c(Nc4ccc(I)cc4F)n(C)c(=O)c(C)c32)c1 | 0.23 | 0.88 | -0.98 | 0.48 | 0.42 | 0.15 | -0.52 | 0.44 | 0.26 | -0.16
13 | CCn1cc(-c2ccnc3[nH]c(-c4cccc(CN(C)C)c4)cc23)c(-c2ccc(NC(=O)N(C)C)cc2)n1 | 1.27 | 8.63 | 0.47 | 0.42 | 0.52 | 0.64 | 4.22 | 0.71 | 1.35 | 0.42
14 | COc1ccc(-c2nc(N3CCOCC3)c3sc(CN(C)c4ncc(C(=O)NO)cn4)cc3n2)cn1 | 0 | 0.02 | -1.81 | 0.86 | 0.56 | 0.42 | -0.08 | 0.84 | 0.56 | 0.26
15 | O=C(NCCCNc1nc(Nc2cccc(NC(=O)N3CCCC3)c2)ncc1I)c1cccs1 | 5.69 | 12.1 | 10.4 | 0.99 | 3.99 | 1.24 | 9.95 | 0.36 | 0.51 | 0.21
16 | Cc1nc(NC(=O)N2CCC[C@H]2C(N)=O)sc1-c1ccnc(C(C)(C)C(F)(F)F)c1 [Alpelisib (BYL719)] | -0.02 | 7.19 | -1.37 | 0.17 | 0.38 | 0.29 | 0.44 | 0.57 | 1.48 | 0.13
17 | CNS(=O)(=O)C[C@H]1CC[C@H](N(C)c2[nH]cnc3nccc2-3)CC1 [Oclacitinib] | 0.5 | 7.33 | -0.02 | 0.31 | 0.53 | 0.33 | 3.72 | 0.36 | 1.6 | 0.51
18 | N#Cc1c(Oc2ccc(F)c(NC(=O)Cc3cccc(C(F)(F)F)c3)c2)ccc2nc(NC(=O)C3CC3)sc12 | 0.09 | 0.32 | -2.82 | 0.59 | 0.49 | 0.4 | 0.5 | 0.74 | 1.21 | 0.32
19 | CO[C@H]1C[C@@H]2CC[C@@H](C)[C@@](O)(O2)C(=O)C(=O)N2CCCC[C@H]2C(=O)O[C@H]([C@H](C)C[C@@H]2CC[C@@H](OP(C)(C)=O)[C@H](OC)C2)CC(=O)[C@H](C)/C=C(\C)[C@@H](O)[C@@H](OC)C(=O)[C@H](C)C[C@H](C)/C=C/C=C/C=C/1C [Ridaforolimus (Deforolimus, MK-8669)] | -0.31 | 0.02 | -1.14 | 0.42 | 0.41 | 0.24 | -0.22 | 0.77 | 1.03 | 0.31
20 | Cc1cn(-c2cc(NC(=O)c3ccc(C)c(Nc4nccc(-c5cnccn5)n4)c3)cc(C(F)(F)F)c2)cn1 [Radotinib] | 0.16 | -1.11 | 0.06 | 0.56 | 0.41 | 0.62 | -0.09 | 0.69 | 1.06 | 0.23
